The first test has as its target T1, GST-Nv-NF-kB (Ser allele) (Nematostella vectensis, UniProt A7UNT2 2-411).
T1 sequence: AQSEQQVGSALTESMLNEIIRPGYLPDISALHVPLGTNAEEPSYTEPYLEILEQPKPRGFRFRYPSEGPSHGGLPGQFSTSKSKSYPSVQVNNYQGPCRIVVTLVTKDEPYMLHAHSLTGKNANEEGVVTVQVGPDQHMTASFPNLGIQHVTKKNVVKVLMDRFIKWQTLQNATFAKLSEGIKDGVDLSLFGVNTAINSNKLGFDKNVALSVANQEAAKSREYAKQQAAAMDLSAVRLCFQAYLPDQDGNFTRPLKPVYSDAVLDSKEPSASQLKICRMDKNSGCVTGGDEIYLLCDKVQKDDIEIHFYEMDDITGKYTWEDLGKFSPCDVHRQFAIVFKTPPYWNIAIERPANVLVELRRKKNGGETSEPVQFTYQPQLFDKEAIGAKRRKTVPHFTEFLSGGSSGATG
Nature of the test: protein-binding microarray (PBM); PBM: ~300 nM protein, 6 mM HEPES pH 7.8, 80 mM KCl, 0.5 mM EDTA, 0.5 mM EGTA, 6% glycerol, 35 ng/ul poly-dIdC, 1% milk, 1 h, room temperature; Ap Aiptasia and Nv Nematostella (sea anemones) / Co Capsaspora / Aq Amphimedon (sponge) / Dm Drosophila / Hu human; RHD is the Rel homology domain; high values mean tight binding. Particulars: dsDNA, one strand shown.
For the sequence “CCGATTAACATCAATTGGGAAATTGATGTTAATCGGGTCTTGATTCGCTTGACGCTGCTG”, the binding signal turned out to be 3.48 z-score.
Still for that read-out and setting: to “CCGATTAACATCAAGGTATTTCCTGATGTTAATCGGGTCTTGATTCGCTTGACGCTGCTG” belongs 1.29 z-score.
Still for that read-out and setting: to “CCGATTAACATCAGGAAAAAACCTGATGTTAATCGGGTCTTGATTCGCTTGACGCTGCTG” belongs 2.77 z-score; to “CCGATTAACATCAGGAAGTTACCTGATGTTAATCGGGTCTTGATTCGCTTGACGCTGCTG”, 1.31 z-score.

The target of the next test is T2, GST-Co-NF-kB (Capsaspora owczarzaki, UniProt F1ARL5 200-546).
T2 sequence: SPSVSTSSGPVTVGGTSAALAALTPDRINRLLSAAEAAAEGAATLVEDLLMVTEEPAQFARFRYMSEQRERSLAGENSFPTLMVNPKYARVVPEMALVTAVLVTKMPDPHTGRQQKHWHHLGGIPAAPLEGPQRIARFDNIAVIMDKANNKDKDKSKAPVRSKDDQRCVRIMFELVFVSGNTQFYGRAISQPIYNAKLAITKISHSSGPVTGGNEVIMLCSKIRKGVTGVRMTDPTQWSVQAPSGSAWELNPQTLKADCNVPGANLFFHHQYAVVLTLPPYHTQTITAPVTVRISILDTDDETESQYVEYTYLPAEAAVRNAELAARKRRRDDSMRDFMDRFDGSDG
The test is described as above. Particulars: dsDNA, one strand shown.
Regarding “CCGATTAACATCACATTGGGAAATGATGTTAATCGGGTCTTGATTCGCTTGACGCTGCTG”, the binding signal amounted to 2.31 z-score.
On the same count and under the same terms, to “CCGATTAACATCACATGTGGGAATGATGTTAATCGGGTCTTGATTCGCTTGACGCTGCTG” belongs 2.62 z-score; to “CCGATTAACATCAGGAGTATCCCTGATGTTAATCGGGTCTTGATTCGCTTGACGCTGCTG”, 1.01 z-score.
On to “CCGATTAACATCAATTGGGAAATTGATGTTAATCGGGTCTTGATTCGCTTGACGCTGCTG”, for which the binding signal amounted to 1.8 z-score.
Still for that read-out and setting: to “CCGATTAACATCAAAATATTCCGTGATGTTAATCGGGTCTTGATTCGCTTGACGCTGCTG” belongs 1.07 z-score.
For the sequence “CCGATTAACATCAGGGTTAGTTGTGATGTTAATCGGGTCTTGATTCGCTTGACGCTGCTG”, the binding signal is 1.11 z-score.
The sequence “CCGATTAACATCACAAATGGGAATGATGTTAATCGGGTCTTGATTCGCTTGACGCTGCTG” showed a binding signal of 1.92 z-score.
On the same count and under the same terms, next, “CCGATTAACATCAGACATGGGAATGATGTTAATCGGGTCTTGATTCGCTTGACGCTGCTG”: 2.4 z-score; “CCGATTAACATCATTTCCCAAAATGATGTTAATCGGGTCTTGATTCGCTTGACGCTGCTG”: 1.54 z-score; “CCGATTAACATCAATTCCCAACATGATGTTAATCGGGTCTTGATTCGCTTGACGCTGCTG”: 1.84 z-score.
The sequence “CCGATTAACATCAATTCCCATGATGATGTTAATCGGGTCTTGATTCGCTTGACGCTGCTG” displayed a binding signal of 1.75 z-score.
The same measure, in the same setting: to “CCGATTAACATCAGAAATGGGAATGATGTTAATCGGGTCTTGATTCGCTTGACGCTGCTG” belongs 1.87 z-score; to “CCGATTAACATCAACGGAAATTCTGATGTTAATCGGGTCTTGATTCGCTTGACGCTGCTG”, 1.34 z-score; to “CCGATTAACATCAGGTAATTTACTGATGTTAATCGGGTCTTGATTCGCTTGACGCTGCTG”, 1.89 z-score.
The same measure, in the same setting: next, “CCGATTAACATCAACCATGGGAATGATGTTAATCGGGTCTTGATTCGCTTGACGCTGCTG”: 1.67 z-score; “CCGATTAACATCAAATTGGGAAATGATGTTAATCGGGTCTTGATTCGCTTGACGCTGCTG”: 1.89 z-score.
On the same count and under the same terms, to “CCGATTAACATCAACTTTGGGAATGATGTTAATCGGGTCTTGATTCGCTTGACGCTGCTG” belongs 1.7 z-score; to “CCGATTAACATCATTATGGGAAATGATGTTAATCGGGTCTTGATTCGCTTGACGCTGCTG”, 2.21 z-score.
As for “CCGATTAACATCAAAAAATTCCGTGATGTTAATCGGGTCTTGATTCGCTTGACGCTGCTG”, the binding signal stood at 1.34 z-score.
On to “CCGATTAACATCACCCATGGGAATGATGTTAATCGGGTCTTGATTCGCTTGACGCTGCTG”, for which the binding signal was determined as 2.05 z-score.
The same measure, in the same setting: next, “CCGATTAACATCATTGGGAAAAATGATGTTAATCGGGTCTTGATTCGCTTGACGCTGCTG”: 3.75 z-score.
On the same count and under the same terms, next, “CCGATTAACATCAACTATCCCGCTGATGTTAATCGGGTCTTGATTCGCTTGACGCTGCTG”: 1.37 z-score.
The sequence “CCGATTAACATCACTTTGGGAAATGATGTTAATCGGGTCTTGATTCGCTTGACGCTGCTG” gave a binding signal of 2.05 z-score.
